The list is not random: actives were taken first. Their share in the collection is about 2.2%.
CCT chaperon mod – High-Throughput Screening for Modulators of Cytosolic Chaperonin Activity | hit rate 0.3% among 360,000 | AID 651819, 2012 | purified chaperonin ATPase assay, HTRF ADP detection, 30 min | activity change, % (concentration not given with the values), hits read low; in the data active means activity change below about -30%; further: on the % scale 0 is the no-effect control and ±100 the full control effect
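We incubate TRiC, 40 or 20 nM final, with library compounds at 76 uM and 10 uM ATP for 30 min at 37 °C. ADP formed is detected with Transcreener HTRF reagents after 30 min at room temperature.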
Mm-Cpn inhibitor – Inhibitors of TCP-1 ring complex (TRiC) of Methanococcus maripaludis (MmCpn): qHTS; Chaperonin Mm-Cpn (Methanococcus maripaludis); purified Mm-Cpn ATPase, ADP Transcreener TR-FRET; Potency, µM (top dose mostly 76.9 µM), without a hit: at the highest dose activity, negative = inhibition, most hits filed as inhibitors; AID 504842, 2011; hit rate 0.031% among 330,000; further: potency means the concentration at half of the fitted maximal effect; on the % scale 0 is the no-effect control and ±100 the full control effect; nearly all actives have a fitted effect of over 80% in size
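Quantitative HTS used 25 nM Mm-CPN and 10 uM ATP in magnesium/KCl Tris buffer, pH 7.4, with 1 mM DTT. Hydrolysis ran 30 min at 37°C; ADP was read by HTRF.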
GLP-1R agonist – qHTS of GLP-1 Receptor Agonists | Glucagon-like peptide 1 receptor (Homo sapiens), P43220 | Potency, µM (highest dose often 45.6 µM), inactives show at the top dose activation, most hits filed as activators | hit rate 0.007% among 380,000 | AID 624172, 2012 | HEK293 GLP-1R CRE-luciferase, luminescence, 4-6 h; cells express a hypersensitive GLP-1R form; further: potency means the concentration at half of the fitted maximal effect; % of control where 0% means no effect
Target sequence (P43220 whole entry, looked up): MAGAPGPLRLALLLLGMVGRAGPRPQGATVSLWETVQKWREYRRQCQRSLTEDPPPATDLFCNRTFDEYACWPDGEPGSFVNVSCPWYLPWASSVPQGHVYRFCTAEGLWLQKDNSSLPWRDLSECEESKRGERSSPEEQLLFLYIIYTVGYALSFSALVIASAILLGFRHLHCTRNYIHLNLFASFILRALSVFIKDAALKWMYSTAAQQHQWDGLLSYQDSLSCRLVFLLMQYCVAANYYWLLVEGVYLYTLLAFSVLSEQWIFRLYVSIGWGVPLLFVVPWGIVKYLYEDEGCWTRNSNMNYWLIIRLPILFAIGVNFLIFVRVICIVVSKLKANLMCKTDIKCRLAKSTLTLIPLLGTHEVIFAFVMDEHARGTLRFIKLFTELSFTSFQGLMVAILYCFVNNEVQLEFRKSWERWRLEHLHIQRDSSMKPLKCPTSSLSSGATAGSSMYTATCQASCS
GLP1R cytotox – qHTS of GLP-1 Receptor Inverse Agonists: Cytotox Screen; HEK293 cAMP-luciferase reporter cells, luminescence, 24 h; Potency, µM (doses to about 38.3 µM), for inactives: at the top dose activity change, negative = inhibition, actives largely listed as inhibitors; hit rate 0.13% among 410,000; AID 624418, 2012;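 further: loss of luciferase light is scored as toxicity; potency means the concentration at half of the fitted maximal effect; on the % scale 0 is the no-effect control and ±100 the full control effect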
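Luminescence readout: signal drop marks cytotoxicity. Plated cells grew 12 h at 37 °C, 5% CO2, received 23 nL compound for 24 h, then got luciferase reagent, read after 12 min at RT.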
uPA surface inh – qHTS for Inhibitors of Cell Surface uPA Generation; AID 540303, 2011; cell surface uPA generation assay, qHTS; Potency, µM (top dose mostly 38.3 µM), for inactives: top-dose activity change, negative = inhibition, actives largely listed as inhibitors; hit rate 0.31% among 330,000; active means well fitted inhibition curve with a large enough effect; inconclusive means small, poorly fitted or top-dose-only effect; inactive means no such curve, though single readings can be large or run the other way; tested in mouse RAW 264.7 cells; further: potency means the concentration at half of the fitted maximal effect; on the % scale 0 is the no-effect control and ±100 the full control effect; nearly all actives have a fitted effect of over 55% in size
GLP-1R inv ag – qHTS of GLP-1 Receptor Inverse Agonists (Inhibition Mode) | AID 624417, 2012 | Potency, µM (top dose mostly 38.3 µM), inactives show top-dose activity change, negative = inhibition, actives largely listed as inhibitors | HEK293 GLP-1R CRE-luciferase, luminescence, 24 h; GLP-1R form is constitutively active | Glucagon-like peptide 1 receptor (Homo sapiens), P43220 | hit rate 1.6% among 410,000; further: potency means the concentration at half of the fitted maximal effect; on the % scale 0 is the no-effect control and ±100 the full control effect; nearly all actives have a fitted effect of over 55% in size
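GLP-1R inverse agonism mode: basal reporter luminescence in engineered HEK293 cells measured after one day of compound exposure at 37 deg C, with a 12 min room-temperature detection step.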
Starred values were filed as active, the others as inactive; ? = inconclusive; nt = not tested or not shown. Unless noted, the call rests on the fitted dose curve; in most records, active means well fitted curve in the direction sought with a large enough effect; inconclusive means small, poorly fitted or top-dose-only effect, or another doubt; inactive means no such curve, though single readings can be large; an effect the other way counts as inactive or inconclusive.

SMILES	CCT chaperon mod	Mm-Cpn inhibitor	GLP-1R agonist	GLP1R cytotox	uPA surface inh	GLP-1R inv ag
COc1ccc(C(=O)NC(=S)Nc2ccccc2N2CCCCC2)cc1[N+](=O)[O-]	2.0	-0.5%	9.2%	?	3.2%	1.12µM*
COc1ccc(C(CCNCc2ccc(OC(C)C)cc2)c2ccccc2OC)cc1 (centres undefined)	-1.8	-1.8%	-6.6%	?	0.5%	?
C(=N\Nc1nc2ccccc2[nH]1)/c1ccc2ncccc2c1	0.2	-2.8%	9.3%	?	-3.4%	?
CCOC(=O)CNC(=O)c1ccc(C)cc1	-0.9	0.3%	8.4%	-2.8%	6.2%	3.2%
C/C(=N\NC(=O)c1ccccc1)c1ccccc1Br	-0.2	0.8%	8.6%	5.01µM*	0.1%	?
N=C1N(c2ccccc2)C(=S)C(=Nc2ccccc2)N1c1ccccc1	-3.2	nt	10.9%	-0.6%	-3.3%	12.6µM*
CCCCOc1ccc(NC(=O)CSc2cccc3cccnc23)cc1	0.3	-5.7%	26.6%	?	-4.7%	2.82µM*
Cc1ccc2cccc(Oc3ncnc4scc(-c5ccccc5)c34)c2n1	2.5	0.1%	-1.4%	-10.5%	-0.9%	?
Cc1ccccc1C(=O)NC(=S)Nc1ccc(S(=O)(=O)N(C)c2ccccc2)cc1	-3.0	-4.4%	-6.5%	8.4%	-0.5%	8.91µM*
COc1cc(CN2CCC(C(=O)NC(c3ccc(F)cc3)c3ccc4ccccc4n3)CC2)cc(OC)c1 (centres undefined)	1.1	nt	-0.5%	-10.6%	nt	2.82µM*
CC(=O)Nc1ccc(-c2cn3cc(C)ccc3n2)cc1	0.2	-4.0%	4.7%	34.2%	4.47µM*	-19.3%
CC1(C)Cc2c(c(-c3ccco3)nc3sc4c(NCCCO)ncnc4c23)CO1	-42.1*	-0.6%	?	-10.3%	?	45.3%
CCCN1C(=O)C(=O)c2cc(Cl)ccc21	1.5	-1.0%	12.0%	-24.2%	5.62µM*	-20.3%
O=C(NCCCN1CCN(c2ccccc2)CC1)c1ccc2nc(CCc3ccccc3)oc2c1	nt	nt	nt	4.7%	nt	15.8%
COc1ccc(-c2nn(-c3cccc(F)c3)c3c2cnc2cc(OC)c(OC)cc23)cc1	nt	nt	nt	26.7%	nt	-0.3%
CSCc1c(C(=O)N2CCCc3ccccc32)oc2ccccc12	-2.6	-2.2%	6.9%	-1.0%	-18.0%	8.91µM*
COc1ccccc1-c1nc2c(c(SCc3cc(C)ccc3C)n1)Cc1c(CO)cnc(C)c1O2	nt	nt	nt	-10.3%	nt	52.0%
COc1ccc(N2CCN(C(=O)C3CCN(S(=O)(=O)c4cnc[nH]4)CC3)CC2)cc1	nt	nt	nt	15.4%	nt	12.6%
COc1ccc(-c2noc(-c3ccc(NCCc4ccccc4)c([N+](=O)[O-])c3)n2)cc1OC	nt	nt	nt	4.9%	nt	16.6%
O=C(c1ccc(CN2CCc3ccccc3C2)cc1)N1CCCCC1	-2.1	-0.7%	-5.4%	1.1%	5.3%	?
C=CCn1c(SCC(=O)Nc2cc(C)on2)nc2sc3c(c2c1=O)CCCC3	-64.5*	-6.9%	-4.6%	2.4%	8.0%	-5.6%
NC(Cc1ccc(Cl)cc1)c1csc(Nc2cc(Oc3ccccc3)ncn2)n1 (centres undefined)	0.5	nt	-20.6%	?	nt	?
Cc1c(Cl)cccc1NC(=O)c1ccc2c(c1)CCN2S(=O)(=O)c1ccccc1	nt	nt	nt	-0.6%	nt	2.3%
C[C@@]12C(=O)N(c3ccc(F)cc3)C(=O)N1[C@@H]1c3ccccc3OC[C@@H]1[C@H]2c1ccccc1	-1.5	-3.9%	-0.2%	-6.5%	-10.1%	10µM*
COc1ccc(CCC(=O)N2CCc3c([nH]c4ccccc34)C2c2ccc(F)cc2)cc1 (centres undefined)	nt	nt	nt	-6.3%	nt	10µM*
SMILES	CCT chaperon mod	Mm-Cpn inhibitor	GLP-1R agonist	GLP1R cytotox	uPA surface inh	GLP-1R inv ag
NC(=O)CCCn1c(C(=O)c2cc(Cl)c(N)c(Cl)c2)c2ccc([N+](=O)[O-])cc2[n+]1[O-]	-1.3	-0.6%	6.7%	0.2%	3.16µM*	-4.1%
CCCCNS(=O)(=O)c1ccc2nc(-c3cccnc3)cc(C(=O)NCCC)c2c1	nt	nt	nt	8.6%	nt	8.3%
CCCOc1ccc(-c2cn3ccccc3n2)cc1	0.0	0.1%	-3.2%	11.7%	?	7.08µM*
COc1ccc(OC(=O)c2ccc3nsnc3c2)cc1	-47.7*	0.8%	-2.3%	-4.4%	-3.9%	-10.0%
CCOC(=O)C(CCCOc1ccc(C)cc1)C(=O)OCC	-5.6	-0.2%	-7.4%	-1.3%	12.2%	-24.4%
[O-][N+](=Nc1ccccc1)c1ccccc1	nt	nt	-3.6%	nt	nt	nt
COc1cc(Cl)c(C)cc1NC(=O)CCCN1C(=O)C(c2ccccc2)Oc2cccnc21 (centres undefined)	nt	nt	-3.7%	-6.1%	nt	?
O=C(NC1CC1)c1cc(F)c(F)cc1Cl	-1.7	0.9%	-2.8%	14.2%	nt	14.6%
Cc1ccc(O)c(-c2cc(C(=O)Nc3ccc(S(=O)(=O)N4CC(C)OC(C)C4)cc3)[nH]n2)c1 (centres undefined)	-0.8	2.4%	-9.4%	?	-10.2%	0.0%
CCCc1nnc(SCC(=O)O)n1/N=C/c1ccc2c(c1)OCO2	-63.0*	0.6%	-0.4%	1.0%	1.5%	8.9%
O=C(CN(Cc1ccc(Cl)c(Cl)c1)S(=O)(=O)c1ccccc1)N/N=C\c1ccc2c(c1)OCO2	1.1	1.1%	-4.9%	-19.0%	-3.6%	2.24µM*
COc1cccc(NC(=O)C(Cc2ccccc2)n2cccc2)c1 (centres undefined)	-0.2	-4.4%	5.0%	-5.0%	4.7%	11.2µM*
CN(C)CCCN(C(=O)c1ccc2ccccc2c1)c1nc2cc3c(cc2s1)OCO3	0.8	0.1%	-0.7%	?	-2.5%	?
CCOc1ccc(CNC(=O)CCCn2c(=O)c3cccn3c3ccc(F)cc32)cc1	nt	nt	nt	-3.1%	nt	5.8%
Cc1cccc(CC(C)NC(=O)c2cc(COc3ccc(C)c(C)c3)on2)n1 (centres undefined)	0.3	-0.8%	4.2%	2.6%	-12.8%	10µM*
COC(=O)c1c(NC(=O)CSc2nc3ccccc3c(=O)n2Cc2ccco2)sc(C)c1C	-2.1	-0.1%	1.7%	6.2%	-2.0%	16.5%
O=C1NN=C(c2ccc(Cl)cc2)CC1c1cccc(Cl)c1 (centres undefined)	2.5	4.1%	7.5%	0.7%	1.1%	?
CC1=C(C(=O)Nc2ccc(C)cc2C)C(C(C)C)n2nc(SCc3ccccc3Cl)nc2N1 (centres undefined)	nt	nt	-2.0%	0.8%	nt	-19.5%
